7 molecules from ChEMBL document CHEMBL1961873, “Compounds: GSK PKIS; Assays: Nanosyn kinase panel” (2012) can be followed below.

Structures are written as SMILES.

The target in test [1] is Serine/threonine-protein kinase PAK 6 (Homo sapiens) (UniProt Q9NQU5). To be noted: at 1 µM.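 Also: values are mean percent inhibition of PAK6 kinase.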
Test [2] concerns Tyrosine-protein kinase ABL1 (Homo sapiens), P00519 [E255K]. The conditions noted are these: at 0.1 µM.
Test [3] has the same test system. To be noted: at 1 µM.
Test [4] concerns Tyrosine-protein kinase ABL1 (Homo sapiens), P00519 [H396P]. To be noted: at 0.1 µM.
For test [5] the test system is unchanged. The conditions noted are these: at 1 µM.
Test [6] concerns Tyrosine-protein kinase ABL1 (Homo sapiens), P00519 [M351T]. To be noted: at 0.1 µM.
For test [7] the test system is unchanged. The conditions noted are these: at 1 µM.
Test [8] concerns Tyrosine-protein kinase ABL1 (Homo sapiens), P00519 [Q252H]. The conditions noted are these: at 0.1 µM.
For test [9] the test system is unchanged. To be noted: at 1 µM.
Test [10] relates to Tyrosine-protein kinase ABL1 (Homo sapiens), P00519 [T315I]. To be noted: at 0.1 µM.
The test system is the same in test [11]. To be noted: at 1 µM.
Test [12] deals with Tyrosine-protein kinase ABL1 (Homo sapiens), P00519 [Y253F]. The conditions noted are these: at 0.1 µM.
Test [13] has the same test system. To be noted: at 1 µM.
Test [14] addresses Tyrosine-protein kinase ABL1 (Homo sapiens) (UniProt P00519). To be noted: at 0.1 µM.
For test [15] the target is unchanged. To be noted: at 1 µM.
The target in test [16] is ALK tyrosine kinase receptor (Homo sapiens) (UniProt Q9UM73). To be noted: at 0.1 µM.
Sequence of ALK tyrosine kinase receptor (Homo sapiens) (Q9UM73 19-1620 limits assumed): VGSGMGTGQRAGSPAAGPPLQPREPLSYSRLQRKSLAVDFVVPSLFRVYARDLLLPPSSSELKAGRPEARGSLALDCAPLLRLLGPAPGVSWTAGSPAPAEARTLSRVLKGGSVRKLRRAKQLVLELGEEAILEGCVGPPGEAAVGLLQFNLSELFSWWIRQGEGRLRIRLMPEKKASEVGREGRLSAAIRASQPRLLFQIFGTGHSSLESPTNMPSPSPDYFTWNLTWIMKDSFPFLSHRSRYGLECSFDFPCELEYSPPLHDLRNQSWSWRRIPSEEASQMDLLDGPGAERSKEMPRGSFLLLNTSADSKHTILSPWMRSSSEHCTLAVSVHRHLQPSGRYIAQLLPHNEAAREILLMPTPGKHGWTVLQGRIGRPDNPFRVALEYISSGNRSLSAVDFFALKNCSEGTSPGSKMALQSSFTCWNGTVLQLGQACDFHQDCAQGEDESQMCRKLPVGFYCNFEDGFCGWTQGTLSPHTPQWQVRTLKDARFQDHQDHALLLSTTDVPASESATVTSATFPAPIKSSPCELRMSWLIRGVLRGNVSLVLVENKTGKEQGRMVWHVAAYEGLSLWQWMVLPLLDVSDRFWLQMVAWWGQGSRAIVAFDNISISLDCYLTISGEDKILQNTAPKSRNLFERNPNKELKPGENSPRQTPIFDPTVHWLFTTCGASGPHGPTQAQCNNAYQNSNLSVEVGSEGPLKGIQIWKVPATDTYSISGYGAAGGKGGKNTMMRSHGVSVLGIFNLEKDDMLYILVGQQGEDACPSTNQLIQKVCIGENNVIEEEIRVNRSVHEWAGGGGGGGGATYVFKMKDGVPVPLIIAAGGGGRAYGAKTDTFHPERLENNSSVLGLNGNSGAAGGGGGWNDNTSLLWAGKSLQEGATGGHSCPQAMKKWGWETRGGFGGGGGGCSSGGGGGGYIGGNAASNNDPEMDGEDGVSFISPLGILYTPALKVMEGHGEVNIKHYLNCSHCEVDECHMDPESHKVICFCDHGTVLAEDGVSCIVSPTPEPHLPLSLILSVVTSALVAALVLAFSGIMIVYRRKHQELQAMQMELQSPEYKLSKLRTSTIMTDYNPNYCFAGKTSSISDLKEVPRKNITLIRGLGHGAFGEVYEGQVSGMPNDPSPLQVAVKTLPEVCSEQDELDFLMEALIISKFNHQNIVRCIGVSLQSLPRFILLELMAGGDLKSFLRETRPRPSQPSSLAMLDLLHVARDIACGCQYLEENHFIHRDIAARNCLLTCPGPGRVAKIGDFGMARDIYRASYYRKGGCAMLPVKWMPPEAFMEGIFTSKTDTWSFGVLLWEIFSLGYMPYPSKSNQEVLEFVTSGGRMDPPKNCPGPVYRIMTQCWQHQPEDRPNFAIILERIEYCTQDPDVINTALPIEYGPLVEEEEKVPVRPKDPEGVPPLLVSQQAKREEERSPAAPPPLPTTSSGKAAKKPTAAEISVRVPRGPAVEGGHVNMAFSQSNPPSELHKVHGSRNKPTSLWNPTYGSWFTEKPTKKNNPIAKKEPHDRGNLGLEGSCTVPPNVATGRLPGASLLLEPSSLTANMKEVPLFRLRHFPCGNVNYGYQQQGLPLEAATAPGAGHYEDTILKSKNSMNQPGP
For test [17] the target is unchanged. The conditions noted are these: at 1 µM.
Test [18] has as its target Tyrosine-protein kinase ABL2 (Homo sapiens) (UniProt P42684). The conditions noted are these: at 0.1 µM.
The target of test [19] is Tyrosine-protein kinase receptor UFO (Homo sapiens) (UniProt P30530). To be noted: at 0.1 µM.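 Also: values are mean percent inhibition of AXL from the GSK PKIS screen.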
Sequence of Tyrosine-protein kinase receptor UFO (Homo sapiens) (P30530 whole entry): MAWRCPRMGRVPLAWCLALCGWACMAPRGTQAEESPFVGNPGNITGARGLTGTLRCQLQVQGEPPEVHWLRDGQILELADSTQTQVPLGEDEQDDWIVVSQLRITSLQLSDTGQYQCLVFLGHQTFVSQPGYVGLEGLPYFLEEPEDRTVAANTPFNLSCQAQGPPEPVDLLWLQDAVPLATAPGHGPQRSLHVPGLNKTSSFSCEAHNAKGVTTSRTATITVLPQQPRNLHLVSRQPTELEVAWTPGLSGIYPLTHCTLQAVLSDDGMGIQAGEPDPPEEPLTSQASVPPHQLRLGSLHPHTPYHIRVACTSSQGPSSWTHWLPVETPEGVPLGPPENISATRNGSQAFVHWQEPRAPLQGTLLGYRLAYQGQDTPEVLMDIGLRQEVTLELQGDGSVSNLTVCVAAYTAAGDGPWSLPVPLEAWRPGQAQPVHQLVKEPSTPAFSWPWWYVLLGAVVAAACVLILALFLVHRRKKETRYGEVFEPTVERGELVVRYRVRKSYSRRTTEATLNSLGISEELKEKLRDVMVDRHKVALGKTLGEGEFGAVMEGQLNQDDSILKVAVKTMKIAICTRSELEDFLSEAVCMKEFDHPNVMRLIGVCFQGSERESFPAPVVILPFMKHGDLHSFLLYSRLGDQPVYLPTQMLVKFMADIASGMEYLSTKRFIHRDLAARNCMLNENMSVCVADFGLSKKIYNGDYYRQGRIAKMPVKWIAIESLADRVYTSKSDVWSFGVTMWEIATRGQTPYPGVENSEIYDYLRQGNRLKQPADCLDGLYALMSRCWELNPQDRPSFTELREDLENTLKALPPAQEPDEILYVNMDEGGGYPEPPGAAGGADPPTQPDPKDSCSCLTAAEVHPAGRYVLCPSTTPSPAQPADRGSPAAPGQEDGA
Test [20] addresses Tyrosine-protein kinase ABL2 (Homo sapiens) (UniProt P42684). To be noted: at 1 µM.

As a reminder, the inhibition is the relative decrease from the control value, in per cent.

Sequence of Tyrosine-protein kinase ABL2 (Homo sapiens) (P42684 whole entry): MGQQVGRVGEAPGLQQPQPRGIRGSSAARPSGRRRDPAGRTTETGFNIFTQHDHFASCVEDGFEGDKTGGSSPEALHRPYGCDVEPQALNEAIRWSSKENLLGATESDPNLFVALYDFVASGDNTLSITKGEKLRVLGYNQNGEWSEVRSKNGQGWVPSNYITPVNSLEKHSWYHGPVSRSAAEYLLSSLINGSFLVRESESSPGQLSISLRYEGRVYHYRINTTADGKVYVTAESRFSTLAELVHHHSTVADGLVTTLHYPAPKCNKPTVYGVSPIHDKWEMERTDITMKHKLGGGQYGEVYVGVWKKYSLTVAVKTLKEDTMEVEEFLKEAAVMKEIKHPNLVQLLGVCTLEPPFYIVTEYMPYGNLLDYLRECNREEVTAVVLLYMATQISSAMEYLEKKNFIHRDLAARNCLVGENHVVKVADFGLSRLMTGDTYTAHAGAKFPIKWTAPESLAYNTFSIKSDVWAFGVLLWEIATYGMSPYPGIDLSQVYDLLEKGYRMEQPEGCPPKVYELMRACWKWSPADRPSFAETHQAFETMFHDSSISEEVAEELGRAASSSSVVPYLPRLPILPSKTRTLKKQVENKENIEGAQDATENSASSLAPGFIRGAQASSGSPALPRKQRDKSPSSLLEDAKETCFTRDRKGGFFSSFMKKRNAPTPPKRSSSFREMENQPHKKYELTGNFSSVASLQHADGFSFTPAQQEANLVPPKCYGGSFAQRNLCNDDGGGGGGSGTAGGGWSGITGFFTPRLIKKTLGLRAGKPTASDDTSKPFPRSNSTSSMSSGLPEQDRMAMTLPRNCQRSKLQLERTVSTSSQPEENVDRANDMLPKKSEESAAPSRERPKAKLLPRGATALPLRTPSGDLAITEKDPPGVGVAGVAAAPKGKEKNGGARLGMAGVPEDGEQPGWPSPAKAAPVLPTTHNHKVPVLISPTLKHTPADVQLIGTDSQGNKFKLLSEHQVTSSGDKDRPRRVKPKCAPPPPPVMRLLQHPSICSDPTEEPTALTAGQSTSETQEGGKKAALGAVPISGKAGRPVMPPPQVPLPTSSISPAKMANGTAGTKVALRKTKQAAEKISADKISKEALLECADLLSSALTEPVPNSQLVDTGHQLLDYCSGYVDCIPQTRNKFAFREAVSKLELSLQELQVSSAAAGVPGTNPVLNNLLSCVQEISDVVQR
Sequence of Serine/threonine-protein kinase PAK 6 (Homo sapiens) (Q9NQU5 whole entry, looked up): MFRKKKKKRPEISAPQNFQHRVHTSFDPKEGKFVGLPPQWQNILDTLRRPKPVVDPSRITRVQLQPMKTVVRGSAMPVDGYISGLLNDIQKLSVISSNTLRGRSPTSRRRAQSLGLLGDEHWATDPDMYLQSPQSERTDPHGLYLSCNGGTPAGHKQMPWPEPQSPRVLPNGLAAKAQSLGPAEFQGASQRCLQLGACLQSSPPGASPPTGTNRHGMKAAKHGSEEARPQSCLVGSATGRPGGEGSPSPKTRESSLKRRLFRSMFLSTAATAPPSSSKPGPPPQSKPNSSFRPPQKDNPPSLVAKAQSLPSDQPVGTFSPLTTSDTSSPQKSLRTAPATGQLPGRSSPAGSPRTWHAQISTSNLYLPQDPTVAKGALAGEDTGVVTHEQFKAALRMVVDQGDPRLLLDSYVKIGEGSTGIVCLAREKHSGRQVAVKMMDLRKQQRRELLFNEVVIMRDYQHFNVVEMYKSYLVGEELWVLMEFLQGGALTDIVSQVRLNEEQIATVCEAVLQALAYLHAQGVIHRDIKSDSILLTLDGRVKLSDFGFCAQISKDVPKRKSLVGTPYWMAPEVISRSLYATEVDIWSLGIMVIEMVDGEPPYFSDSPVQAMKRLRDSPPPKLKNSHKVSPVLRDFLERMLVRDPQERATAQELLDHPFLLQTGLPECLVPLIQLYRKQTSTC

On to `OCc1ccc(-c2nc(-c3ccccn3)c(-c3ccc4c(c3)OCO4)[nH]2)cc1`, for which the inhibition in [1] stood at 5.51%; in test [2] it was 4%; in [3], 3.72%; in [4] it was 2.95%; in [5], 3.25%; in test [6] it was 1.06%. In addition, the inhibition in test [7] is 2.45%; in [8], 3.06%; in test [9] it was 3.19%; in test [10] it was 1.99%; in [11], 0.39%; in test [12], 4.74%. The inhibition in test [13] is 4.83%; in test [14] it was 8.07%; in test [15], 12.3%; in test [16], 3.63%; in test [17], 8.19%; in [18], 5.94%. The inhibition in test [19] was -6.62%.
Take `CN(C)C(=O)O[C@@H]1CN[C@@H](C#Cc2cc3ncnc(Nc4ccc(OCc5cccc(F)c5)c(Cl)c4)c3s2)C1`: the inhibition is -6.9% in [1]; -0.68% in test [2]; 2.16% in [3]; -0.68% in [4]; -1.23% in test [5]; -1.17% in [6]. Besides, the inhibition in test [7] is 0.01%; in [8] it was 2.52%; in test [9], 2.17%; in [10], -0.5%; in test [11], -0.07%; in [12], 1.53%. Besides, the inhibition in [13] is 3.44%; in test [14], 1.35%; in [15], 6.2%; in test [16] it was 1.27%; in test [17], 1.3%; in [18], 1.71%. Moreover, the inhibition is 8.08% in [20] and -0.96% in test [19].
In the case of `COc1cccc(-n2ncc3c(N/N=C/c4ccc(S(C)(=O)=O)cc4)ncnc32)c1`, the inhibition in [1] was 5.24%; in test [2] it was 79%; in [3] it was 93.4%; in [4] it was 85.2%; in [5], 94.1%; in test [6] it was 84.9%. Moreover, the inhibition was 95.5% in test [7]; 87.2% in test [8]; 95% in [9]; 49.4% in test [10]; 87% in [11]; 86.2% in [12]. Also, the inhibition in [13] is 94.7%; in test [14], 62%; in [15], 73%; in [16], -3.22%; in test [17], -1.6%; in [18] it was 45.4%. Further, the inhibition in [20] was 61.7%; in test [19] it was -1.8%.
As for `CC(C)c1ccc2c(c1)NC(=O)/C2=N/Nc1ccc(S(N)(=O)=O)cc1`, the inhibition in [1] is -5.25%; in test [2] it was 1.09%; in test [3], 12%; in [4], 5.36%; in test [5] it was 33.7%; in test [6], 7.06%. Moreover, the inhibition in test [7] amounted to 38%; in [8] it was 4.4%; in test [9] it was 26.6%; in [10] it was 1.24%; in test [11], 6.52%; in test [12], 4.59%. Also, the inhibition in test [13] was 28.8%; in test [14], 6.22%; in test [15], 32.8%; in test [16] it was -0.35%; in [17], 2.81%; in test [18], 3.65%. Also, the inhibition in test [20] is 25.7%; in test [19] it was -0.26%.
In the case of `N#Cc1c(NC(=O)c2ccccc2F)sc2c1CCCC2`, the inhibition in test [1] is 3.35%; in test [2] it was -0.62%; in test [3], 1.08%; in [4], 0.3%; in test [5], -1.4%; in test [6], 0.7%. The inhibition in test [7] was 0.57%; in test [8], -0.76%; in test [9] it was -0.72%; in [10] it was -0.91%; in test [11], 0.12%; in [12], -0.24%. Besides, the inhibition was 0.05% in test [13]; 0.07% in [14]; 1.47% in test [15]; -1.14% in [16]; 1.02% in test [17]; -0.22% in test [18]. Further, the inhibition in [20] came to 1.82%; in test [19], 1.78%.
Take `COc1ccc2ncnc(Nc3ccc(OCc4ccccc4)cc3)c2c1`: the inhibition is 1.91% in test [2]; 2.75% in test [3]; 1.73% in [4]; 4.61% in test [5]; -1.29% in [6]; 2.67% in test [7]. For the same molecule, the inhibition came to 0.25% in [8]; 4.68% in test [9]; 0.02% in [10]; 3.21% in test [11]; 2.03% in [12]; 1.02% in [13]. Also, the inhibition is 1.65% in test [14]; 4.79% in test [15]; 0.66% in test [16]; 0.87% in test [17]; 2.72% in test [18]; 4.53% in test [20]. Moreover, the inhibition in test [19] is -3.58%.
With `COC(=O)Nc1nc2cc(Oc3ccc(NC(=O)Nc4cccc(Br)c4)cc3)ccc2[nH]1`, the inhibition is -4.46% in [1]; 4.52% in test [2]; 5.09% in test [3]; 16.4% in test [4]; 35% in [5]; 42.6% in test [6]. Besides, the inhibition in test [7] turned out to be 54.6%; in [8], 39.7%; in test [9], 57.8%; in [10], 30.1%; in test [11], 44.6%; in test [12], 7.87%. The inhibition in test [13] amounted to 16.5%; in [14], 6.66%; in test [15] it was 19%; in test [16] it was 2.06%; in [17], 3.65%; in test [18], 16.1%. Further, the inhibition in [20] is 34.4%; in test [19], -0.21%.
